From PubChem
MOR-DOR ag-1 = OPRM1-OPRD1 heterodimerization agonism. P35372+P41143. 340,000 compounds, 0.3% hits. cells, luminescence. AID 504326. activation, % at 9.3 µM;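 also: 0% = vehicle-treated cells and 100% = reference agonist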
HTR5A inv ag = counter-screen for OPRM1-OPRD1 inverse agonists: human HTR5A inverse agonism | inhibition, % at 9.3 µM | 340,000 compounds, 0.083% hits | P47898 | AID 504634 | HTR5A cell line, luminescence; in the data active = inhibition mostly above about 23%, no sharp cut-off; inactive = mostly below about 18%;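 also: 0% = cells with DMSO and 100% = no-cell wells with DMSO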
Target sequence (P47898 whole entry, looked up): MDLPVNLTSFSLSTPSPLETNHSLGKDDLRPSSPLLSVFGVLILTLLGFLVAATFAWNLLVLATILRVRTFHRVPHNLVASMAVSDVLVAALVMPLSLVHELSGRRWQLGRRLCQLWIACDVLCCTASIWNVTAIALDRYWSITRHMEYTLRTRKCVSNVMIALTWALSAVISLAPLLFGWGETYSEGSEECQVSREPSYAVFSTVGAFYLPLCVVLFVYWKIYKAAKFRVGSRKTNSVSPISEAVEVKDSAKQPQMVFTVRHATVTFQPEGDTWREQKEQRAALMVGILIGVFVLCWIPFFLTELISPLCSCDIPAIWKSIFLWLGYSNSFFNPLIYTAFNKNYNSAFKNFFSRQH
MOR-DOR inv ag = inverse agonists of human mu-delta opioid receptor heterodimerization; P35372+P41143; cell-based MOR-DOR heterodimer luminescence, inverse agonism; inhibition, % at 9.3 µM; 340,000 compounds, 0.21% hits; AID 504357; in the data active = inhibition above about 22%, passing the limit was not always enough;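 also: 0% = cells with DMSO and 100% = wells without cells with DMSO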
HTR5A ag = HTR5A agonism, opioid heterodimer counter-screen; activation, % at 9.3 µM; P47898; AID 504692; HTR5A agonist assay, luminescence, cell-based; 340,000 compounds, 0.61% hits; in the data active = activation mostly above about 9.5%, no sharp cut-off; inactive = mostly below about 7.6%;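 also: 0% = cells with vehicle only and 100% = reference agonist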
HTR2A ag = agonists of mouse serotonin 5-HT2A receptor (HTR2A); P35363; CHO-K1 mHTR2A beta-arrestin complementation, luminescence; percent of 30 µM serotonin response; activation, % at 7.6 µM; 360,000 compounds, 0.66% hits; AID 624169;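 active = activation above a run cutoff, the mean activation of all tested compounds plus 3 SD, cut at about 14% in these data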;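 also: 0% = plate median of compound wells and 100% = 30 µM serotonin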
MOR-DOR ag-2 = opioid heterodimer agonism, HTR5A counter-screen. shares compounds with HTR5A ag. U2OS counter-screen cells, complementation luminescence, 3 h. activation, % at 9.3 µM. 800 compounds, 13% hits. AID 504913
HTR5A ag conf = HTR5A (human) agonism, confirmation | HTR5A agonist cell assay, luminescence | shares compounds with HTR5A ag | activation, % at 9.3 µM | 800 compounds, 17% hits; in the data active = activation above about 17%;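 also: 0% = cells with vehicle only and 100% = full reference agonist response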
Active calls of the source: *; . = no result shown. A selection: hits, their analogues and other compounds. The true share with any hit is near 1.6%. Rule as the data show it, unless noted: active = activation above about 18%; inactive = the rest.

SMILES | MOR-DOR ag-1 | HTR5A inv ag | MOR-DOR inv ag | HTR5A ag | HTR2A ag | MOR-DOR ag-2 | HTR5A ag conf
CCN(CC)CCNC(=O)c1ccc(NC(=O)c2ccc(S(=O)(=O)N3CCCC3)cc2)cc1 | 0 | -7 | 2 | 2 | -4 | . | .
Cc1ccc2c(c1)Oc1ccc(NC(=O)CCl)cc1C(=O)N2 | -3 | -18 | 14 | 15* | -3 | 2 | 4
COC(=O)C[C@H]1C=C[C@@H](NC(=O)c2ccncc2)[C@@H](CO)O1 | . | . | . | . | 2 | . | .
Cc1cccc(/C=N/NC(=O)c2ccc(NC(=O)c3ccc(F)cc3)cc2)n1 | 12 | -64 | -101 | 21* | -6 | 3 | -1
CCOC(=O)C(C)N1N=C(/C=C/c2ccc(C)cc2)CCC1=O (stereo not drawn) | -2 | -54 | 8 | 21* | -2 | 1 | 4
O=C(NCCc1c[nH]c2ccccc12)C(=O)NCC1OCCCN1S(=O)(=O)c1ccccc1 (stereo not drawn) | -1 | -177 | 6 | 48* | 1 | 4 | 47*
COCCNc1nc(Nc2ccc(C#N)cc2)c2sccc2n1 | . | . | . | . | 0 | . | .
COc1ccc(NC(=O)CSc2nnc(Cc3cccn3C)n2-c2ccc(C)cc2)cc1OC | -2 | -49 | 9 | 15* | 0 | 3 | 3
O=C(O)c1c[nH]c2nccnc12 | . | . | . | . | -3 | . | .
Cc1ccc(-c2noc(CN3CCN(c4ccccc4F)CC3)n2)cc1 | 2 | -55 | -9 | 20* | 8 | -4 | -4
CC(C)c1cc(C(=O)OCC(=O)NC2CCS(=O)(=O)C2)c(O)c(C(C)C)c1 (stereo not drawn) | . | . | . | . | 0 | . | .
NS(=O)(=O)c1ccc(NNC(=O)c2ccccc2C(=O)O)cc1 | . | . | . | . | -2 | . | .
CCC(C)(C)NC(=O)CN(C(=O)c1csnn1)c1cccc2c1CCCC2 | -2 | 12 | 12 | -4 | 2 | . | .
CN(CC(=O)Nc1cccc(F)c1)C(=O)C1(c2ccccc2)CC1 | -3 | -7 | 11 | 14* | 4 | 3 | -1
COc1ccc(C(=O)O/N=C(\N)Cc2ccc(Cl)cc2)cc1OC | 10 | -10 | -59 | 25* | -4 | 7 | 6
O=C(Nc1cc(C(F)(F)F)ccc1F)C1Cc2c(-c3ccccc3Oc3ccccc3)ccnc2O1 (stereo not drawn) | . | . | . | . | -4 | . | .
CC(c1nc2ccccc2[nH]1)n1c(=O)c(-c2ccco2)nc2ccccc21 (stereo not drawn) | . | . | . | . | -7 | . | .
CN(C)c1cccc(NC(=O)Cc2ccc(F)cc2)c1 | -1 | 12 | 8 | 18* | -4 | 1 | 8
O=S(=O)(N/N=C\C=C\c1ccccc1)c1ccc(Cl)cc1 | 8 | -106 | -43 | 28* | 1 | 4 | 43*
NC(=O)COC(=O)c1ccc2c(c1)S(=O)(=O)c1ccccc1C2=O | 6 | -7 | -42 | 6 | 6 | . | .
NC(=O)c1cccc(Nc2nc(C(N)COCc3ccccc3)cs2)n1 (stereo not drawn) | . | . | . | . | 11 | . | .
NC(=O)c1cnc(Cc2c[nH]c3ccccc23)c(I)c1 | . | . | . | . | -5 | . | .
O=C1NC[C@H](CCCCN2C[C@H](Cc3ccc(O)cc3)N(CCc3ccccc3)C(=O)C2=O)N(CCc2ccc(O)cc2)C1=O | . | . | . | . | 3 | . | .
CN(Cc1ccc(Cl)cc1)C(C(=O)NC1CCCCC1)c1ccnc2ccccc12 (stereo not drawn) | . | . | . | . | -6 | . | .
O=C(NCCc1c[nH]c2ccccc12)C(=O)NCC1OCCN1S(=O)(=O)c1ccccc1 (stereo not drawn) | -2 | -65 | 12 | 36* | 2 | 1 | 57*
N/C(Cc1ccc([N+](=O)[O-])cc1)=N\OC(=O)c1ccc([N+](=O)[O-])cc1 | 2 | -50 | -9 | 21* | 4 | 3 | 1
CC(=O)c1ccc(N(CC(=O)NCC2CCCO2)C(=O)CCC(=O)Nc2cc(C)on2)cc1 (stereo not drawn) | 2 | -26 | -11 | 14* | 4 | 3 | 0
CCNC(=O)c1cc2c(c(-c3cccc(-c4ccccc4F)c3)n1)[C@@H](CCO)N(C(=O)CC)C2 | . | . | . | . | -8 | . | .
